Measurements: PubChem BioAssay AID1159580 (chemical genetic matrix, 2015)
Values joined by “and” are separate entries in the source; they are usually repeats but may differ in a detail not shown here. Equal values may be shown once. Hit rate of the full screen: of about 5,500 compounds, about 2,000 (36%) were called active. Inconclusive results (about 18%) are left out. Cut-off read from the data, not from the text of the source: active = normalized growth mostly below about 0.91 (no sharp cut-off); inconclusive = no clear call, values can overlap the other calls; inactive = mostly above about 0.92. The list shows a part of the results.

Assay: chemical genetic growth profiling, strain panel (AID 1159580);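 note: tested at 20 µM; growth read once vehicle control cultures reached saturation at 30 °C; 1 = growth at the plate median or of vehicle wells; lower values mean less growth of the strain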
Conditions: growth OD
[1] = S. cerevisiae deletion strains, locus YBR021W, strain FUR4, stronger effect = lower value
[2] = S. cerevisiae deletion strains, locus YBR229C, strain ROT2, stronger effect = lower value
[3] = S. cerevisiae deletion strains, locus YCL029C, strain bik1, stronger effect = lower value
[4] = S. cerevisiae deletion strains, locus YDL035C, strain GPR1, stronger effect = lower value
[5] = S. cerevisiae deletion strains, locus YDL074C, strain BRE1, stronger effect = lower value
[6] = S. cerevisiae deletion strains, locus YDL101C, strain DUN1, stronger effect = lower value
[7] = S. cerevisiae deletion strains, locus YDL185W, strain tfp1, stronger effect = lower value
[8] = S. cerevisiae deletion strains, locus YDL192W, strain arf1, stronger effect = lower value
[9] = S. cerevisiae deletion strains, locus YDR101C, strain arx1, stronger effect = lower value
[10] = S. cerevisiae deletion strains, locus YDR162C, strain NBP2, stronger effect = lower value
[11] = S. cerevisiae deletion strains, locus YDR318W, strain mcm21, stronger effect = lower value
[12] = S. cerevisiae deletion strains, locus YDR388W, stronger effect = lower value
[13] = S. cerevisiae deletion strains, locus YDR502C, strain sam2, stronger effect = lower value
[14] = S. cerevisiae deletion strains, locus YER110C, stronger effect = lower value
[15] = S. cerevisiae deletion strains, locus YER155C, strain BEM2, stronger effect = lower value
[16] = S. cerevisiae deletion strains, locus YER167W, strain BCK2, stronger effect = lower value
[17] = S. cerevisiae deletion strains, locus YGL078C, strain dbp3, stronger effect = lower value
[18] = S. cerevisiae deletion strains, locus YGL086W, strain mad1, stronger effect = lower value
[19] = S. cerevisiae deletion strains, locus YGL248W, strain PDE1, stronger effect = lower value
[20] = S. cerevisiae deletion strains, locus YGR135W, strain pre9, stronger effect = lower value
[21] = S. cerevisiae deletion strains, locus YGR252W, strain gcn5, stronger effect = lower value
[22] = S. cerevisiae deletion strains, locus YHR030C, strain SLT2, stronger effect = lower value
[23] = S. cerevisiae deletion strains, locus YHR079C, strain IRE1 (second series), stronger effect = lower value
[24] = S. cerevisiae deletion strains, locus YHR094C, strain hxt1, stronger effect = lower value
[25] = S. cerevisiae deletion strains, locus YHR129C, strain ARP1, stronger effect = lower value
[26] = S. cerevisiae deletion strains, locus YHR200W, strain rpn10, stronger effect = lower value
[27] = S. cerevisiae deletion strains, locus YIL066C, strain RNR3, stronger effect = lower value
[28] = S. cerevisiae deletion strains, locus YIL073C, strain SPO22, stronger effect = lower value
[29] = S. cerevisiae deletion strains, locus YIL125W, strain kgd1, stronger effect = lower value
[30] = S. cerevisiae deletion strains, locus YIR030C, strain dcg1, stronger effect = lower value
[31] = S. cerevisiae deletion strains, locus YJL095W, strain BCK1, stronger effect = lower value
[32] = S. cerevisiae deletion strains, locus YJL134W, strain LCB3, stronger effect = lower value
[33] = S. cerevisiae deletion strains, locus YJL168C, strain set2, stronger effect = lower value
[34] = S. cerevisiae deletion strains, locus YJL187C, strain SWE1 (second series), stronger effect = lower value
[35] = S. cerevisiae deletion strains, locus YKL009W, strain mrt4, stronger effect = lower value
[36] = S. cerevisiae deletion strains, locus YKL068W, stronger effect = lower value
[37] = S. cerevisiae deletion strains, locus YKL085W, strain MDH1 (second series), stronger effect = lower value
[38] = S. cerevisiae deletion strains, locus YKL085W, strain MDH1, stronger effect = lower value
[39] = S. cerevisiae deletion strains, locus YKR001C, strain vps1, stronger effect = lower value
[40] = S. cerevisiae deletion strains, locus YLR039C, strain RIC1, stronger effect = lower value
[41] = S. cerevisiae deletion strains, locus YLR058C, strain SHM2, stronger effect = lower value
[42] = S. cerevisiae deletion strains, locus YLR102C, strain apc9, stronger effect = lower value
[43] = S. cerevisiae deletion strains, locus YLR262C, strain YPT6, stronger effect = lower value
[44] = S. cerevisiae deletion strains, locus YLR268W, strain sec22, stronger effect = lower value
[45] = S. cerevisiae deletion strains, locus YLR371W, strain rom2, stronger effect = lower value
[46] = S. cerevisiae deletion strains, locus YLR418C, strain cdc73, stronger effect = lower value
[47] = S. cerevisiae deletion strains, locus YML016C, strain PPZ1, stronger effect = lower value
[48] = S. cerevisiae deletion strains, locus YML032C, strain rad52, stronger effect = lower value
[49] = S. cerevisiae deletion strains, locus YML124C, strain tub3, stronger effect = lower value
[50] = S. cerevisiae deletion strains, locus YMR078C, strain ctf18, stronger effect = lower value
[51] = S. cerevisiae deletion strains, locus YMR223W, strain ubp8, stronger effect = lower value
[52] = S. cerevisiae deletion strains, locus YMR307W, strain GAS1, stronger effect = lower value
[53] = S. cerevisiae deletion strains, locus YNL067W, strain RPL9B, stronger effect = lower value
[54] = S. cerevisiae deletion strains, locus YNL233W, strain BNI4, stronger effect = lower value
[55] = S. cerevisiae deletion strains, locus YNL250W, strain rad50, stronger effect = lower value
[56] = S. cerevisiae deletion strains, locus YNL271C, strain bni1, stronger effect = lower value
[57] = S. cerevisiae deletion strains, locus YNL298W, strain CLA4, stronger effect = lower value
[58] = S. cerevisiae deletion strains, locus YNL307C, strain MCK1, stronger effect = lower value
[59] = S. cerevisiae deletion strains, locus YNR052C, strain pop2, stronger effect = lower value
[60] = S. cerevisiae deletion strains, locus YOL012C, strain htz1
[61] = S. cerevisiae deletion strains, locus YOL147C, strain pex11, stronger effect = lower value
[62] = S. cerevisiae deletion strains, locus YOR061W, strain CKA2, stronger effect = lower value
[63] = S. cerevisiae deletion strains, locus YOR069W, strain VPS5, stronger effect = lower value
[64] = S. cerevisiae deletion strains, locus YOR136W, strain idh2, stronger effect = lower value
[65] = S. cerevisiae deletion strains, locus YOR144C, strain elg1, stronger effect = lower value
[66] = S. cerevisiae deletion strains, locus YOR184W, strain ser1, stronger effect = lower value
[67] = S. cerevisiae deletion strains, locus YOR316C, strain cot1, stronger effect = lower value
[68] = S. cerevisiae deletion strains, locus YPR119W, strain clb2, stronger effect = lower value
[69] = S. cerevisiae deletion strains, locus YPR141C, strain kar3, stronger effect = lower value
[70] = S. cerevisiae deletion strains, locus YPR163C, strain tif3, stronger effect = lower value
[71] = S. cerevisiae deletion strains, locus YPR167C, strain met16, stronger effect = lower value
[72] = S. cerevisiae deletion strains, strain wtn01, stronger effect = lower value

Measured: normalized growth

C[C@]12CC[C@@H](O)C[C@H]1CCc1ccccc12
inactive: [1] 0.967 | [2] 1.01 | [3] 1 | [4] 1.01 | [5] 1.04 | [6] 1.01 | [7] 1.01 | [8] 0.999 | [9] 1.01 | [10] 1.04 | [11] 1 | [12] 1.01 | [13] 0.989 | S. cerevisiae deletion strains, locus YEL061C, strain CIN8, stronger effect = lower value 1.02 | [14] 0.999 | [15] 1.01 | [16] 1.02 | [17] 0.966 | [18] 0.989 | [19] 1 | [20] 0.992 | [21] 0.94 | [22] 1.02 | [23] 0.997 | [24] 0.999 | [25] 1.02 | [26] 1.01 | [27] 1.05 | [28] 1.04 | [29] 0.996 | [30] 1.01 | [31] 1 | [32] 1.02 | [33] 1 | [34] 1 | [35] 1.01 | [36] 1.01 | [37] 1.02 | [38] 1.02 | [39] 0.977 | [40] 0.918 | [41] 1.02 | [42] 1 | [43] 0.968 | [44] 1 | [45] 1.04 | [46] 0.973 | [47] 1.02 | [48] 0.99 | [49] 1 | [50] 1 | [51] 0.985 | [52] 1.07 | [53] 1 | [54] 1.01 | [55] 1.04 | [56] 1.01 | [57] 0.989 | [58] 1 | [59] 0.987 | S. cerevisiae deletion strains, locus YOL006C, strain TOP1, stronger effect = lower value 1.09 | [60] 1.06 | [61] 1.01 | [62] 1.03 | [63] 1.02 | [64] 0.995 | [65] 1 | [66] 0.978 | [67] 1 | S. cerevisiae deletion strains, locus YPL241C, strain CIN2, stronger effect = lower value 1.02 | [68] 1 | [69] 1.02 | [70] 1 | [71] 0.997 | [72] 0.99

C[C@]12[C@H](O)CC3C(CC[C@@H]4C[C@@H](O)CC[C@]34C)[C@@]1(O)CC[C@@H]2C1=CC(=O)OC1 (stereo partly drawn)
inactive: [1] 1.05 | [2] 1.01 | [3] 0.992 | [4] 1.07 | [5] 1.07 | [6] 1.01 | S. cerevisiae deletion strains, locus YDL134C, strain PPH21, stronger effect = lower value 0.997 | [7] 0.987 | [8] 1 | [9] 1.01 | [10] 1.01 | [11] 0.999 | [12] 0.976 | [13] 0.971 | [14] 0.974 | [15] 0.998 | [16] 1.02 | [17] 0.979 | [18] 0.983 | [19] 1.01 | S. cerevisiae deletion strains, locus YGR078C, strain PAC10, stronger effect = lower value 1.01 | [20] 0.941 | [21] 0.923 | [22] 1.01 and 1 | [23] 0.98 | S. cerevisiae deletion strains, locus YHR079C, strain IRE1, stronger effect = lower value 0.993 | [24] 0.976 | [25] 1.01 | [26] 0.968 | [27] 1.04 | [28] 1 | [29] 0.984 | [30] 0.986 | [31] 0.999 and 0.994 | [32] 1.01 | [33] 0.994 | [34] 1.01 | S. cerevisiae deletion strains, locus YJR066W, strain TOR1, stronger effect = lower value 0.903 | [35] 1.02 | [36] 0.994 | [37] 0.975 | [38] 0.975 | [39] 1.01 | [40] 1.05 | [41] 1.02 | [42] 0.982 | S. cerevisiae deletion strains, locus YLR113W, strain HOG1, stronger effect = lower value 1.03 | [43] 1.09 | [44] 1.01 | S. cerevisiae deletion strains, locus YLR342W, strain FKS1 (second series), stronger effect = lower value 1.05 | [45] 0.996 | [46] 0.955 | [47] 1.02 | [48] 0.998 | [49] 0.986 | [50] 0.979 | [51] 0.974 | [52] 1.13 | [53] 0.99 | S. cerevisiae deletion strains, locus YNL153C, strain GIM3, stronger effect = lower value 1 | S. cerevisiae deletion strains, locus YNL183C, strain NPR1, stronger effect = lower value 0.924 | [54] 1 | [55] 0.974 | [56] 0.991 | [57] 1.01 | [58] 0.977 | [59] 0.965 | [60] 0.887 | [61] 0.99 | [62] 1.04 | [63] 1.01 | [64] 0.952 | [65] 0.987 | [66] 1.03 | S. cerevisiae deletion strains, locus YOR231W, strain MKK1, stronger effect = lower value 1 | [67] 0.982 | S. cerevisiae deletion strains, locus YPL256C, strain CLN2, stronger effect = lower value 0.982 | [68] 0.985 | [69] 0.983 | [70] 0.988 | [71] 0.984 | [72] 0.998 | S. cerevisiae strains, strain wild type, stronger effect = lower value 1.03
